For 54 sequences, binding signal results are on record in publication PMC7819943, “Rice protein-binding microarrays: a tool to detect cis-acting elements near promoter regions in rice”.

The full ranking holds about 68,000 sequences; the median of “fluorescence intensity (a.u.)” is about 9,100, and the highest 2% start at about 16,000. The list comes from a sample in which the highest values are over-represented; it also holds similar and randomly drawn sequences.

For this assay, the target named is OsWRKY34 (Oryza sativa, UniProt Q0JBA9 1-250). The assay is described as follows: protein-binding microarray (RPBM); PBS, 2% BSA, 51.3 ng/ul salmon testes DNA, 50 uM zinc acetate, 200 nM TF, 25 C, 1 h; high values mean tight binding. The settings on record: protein: recombinant; tags: N-terminal polyhistidine and DsRed monomer fusion (pET32a); label: CyDye5-dUTP incorporated in the synthesized complementary strand; 3' TTTTT single-stranded linker to array surface; dsDNA, one strand shown. Summed up: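 Polyhistidine-tagged DsRed fusions of transcription factors, joined at the N-terminus, were expressed in E. coli BL21-CodonPlus and isolated on Ni–NTA. They were incubated at 200 nM for 1 h at 25 °C on a custom Agilent array, double-stranded and BSA-blocked, in PBS with 2% BSA, salmon testes DNA and 50 µM zinc acetate. The binding signal is per-feature fluorescence intensity (arbitrary units) read on an Axon 4000B scanner after washing.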
OsWRKY34, sequence (Q0JBA9 entry or part of it): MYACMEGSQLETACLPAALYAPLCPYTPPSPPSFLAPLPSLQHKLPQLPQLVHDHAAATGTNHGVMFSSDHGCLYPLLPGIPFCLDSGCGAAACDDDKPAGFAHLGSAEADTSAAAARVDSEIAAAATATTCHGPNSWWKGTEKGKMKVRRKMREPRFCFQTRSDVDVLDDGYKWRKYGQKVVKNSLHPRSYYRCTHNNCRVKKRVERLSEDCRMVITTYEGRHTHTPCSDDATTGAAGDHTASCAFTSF
Regarding “GCAGAGAGAGGGGAGGAGGGTGGGTGGCGGCGGCGGCTAGCGGAGTCACCTAGTGCAG”, the binding signal was 14400 fluorescence intensity (a.u.). As for “CAGTATCTTACTTCTCAGCTGCTCAATCATCAGCTGCCACCGGAGTCACCTAGTGCAG”, the figure is 9310 fluorescence intensity (a.u.); as for “TTCCCTCCATATTTTAATGTATGACGCCGTTGACTTTTTACGGAGTCACCTAGTGCAG”, 17700 fluorescence intensity (a.u.); as for “TTCGGGGTGTTCGTCAAAAATGTGGGGAGGAGGCATGGATCGGAGTCACCTAGTGCAG”, 13100 fluorescence intensity (a.u.). As to “GCGGGTGTGGCATTGTGGGTAATCTCGGCCGTTCAAATATCGGAGTCACCTAGTGCAG”, the binding signal was 17300 fluorescence intensity (a.u.).

As to “GTGTTCTCATTGTATTGGGTATTCAAATGTTTTGTAATATCGGAGTCACCTAGTGCAG”, the binding signal is 9730 fluorescence intensity (a.u.). As for “TTACCAAACTGAAAATAAAAATGTGTGTTTTTTTTAATATCGGAGTCACCTAGTGCAG”, the figure is 9410 fluorescence intensity (a.u.); as for “AATCATCACATCATCACCGTCATCTTCTCTAGCATAGCAACGGAGTCACCTAGTGCAG”, 8050 fluorescence intensity (a.u.); as for “CCTTCCCATGCTGCTGTGATGTGTCATACGCCGCCGCCACCGGAGTCACCTAGTGCAG”, 9920 fluorescence intensity (a.u.). As for “TCCCAACCACACCCACCCACCCGCCCAATCCATCCACCAACGGAGTCACCTAGTGCAG”, the figure is 8860 fluorescence intensity (a.u.). As for “TCCCTTCAAATATTGTTTTTCTTTTAACACTCAATCTCTCCGGAGTCACCTAGTGCAG”, the figure is 8940 fluorescence intensity (a.u.); as for “TAGAATTACATCTGATATACCGGTCTTACGCTCTTAGATTCGGAGTCACCTAGTGCAG”, 8860 fluorescence intensity (a.u.); as for “GCCCAGCCCAGGCCCACCTTATGTTTTGTTGCATCTCTACCGGAGTCACCTAGTGCAG”, 10700 fluorescence intensity (a.u.). Consider “AATAGGGCATGAACCCCAGCCATTTCTCCTCATCCCACACCGGAGTCACCTAGTGCAG”, for which the binding signal is 63200 fluorescence intensity (a.u.). The figure for “TGCCTAGATGAATACTGCATGTTTTTTTTTTGTTTGATTTCGGAGTCACCTAGTGCAG” is 9620 fluorescence intensity (a.u.); for “TCCACCCATCCTCATCATTATCCTCTCTCTCCTCTCTCACCGGAGTCACCTAGTGCAG” it is 9640 fluorescence intensity (a.u.). The figure for “TTTTTTACCATGGGTCTTGCATTGAATTTTTCTTTTTTTTCGGAGTCACCTAGTGCAG” is 9890 fluorescence intensity (a.u.); for “CACAGGGCATGAATTGATGAATAGGATGGCCATTTTTTTTCGGAGTCACCTAGTGCAG” it is 65000 fluorescence intensity (a.u.). Regarding “TCATCCGCACCAACACCATTAGTTATATTACCCACACATCCGGAGTCACCTAGTGCAG”, the binding signal was 8520 fluorescence intensity (a.u.). As for “TCCACCCATCGTTCTCATGACCTGCCAACCCCATCCCAGCCGGAGTCACCTAGTGCAG”, the figure is 10000 fluorescence intensity (a.u.); as for “GAACCCACATCCCACCATGACGCGCAATTACCTCATTATCCGGAGTCACCTAGTGCAG”, 17000 fluorescence intensity (a.u.). The figure for “CTCTCTCCACCCTCAGCCGCCACACTCCCATCCATTCTCCCGGAGTCACCTAGTGCAG” is 9060 fluorescence intensity (a.u.). As to “TCCTGTGCGCCTCCCTCGAGCGTGTGACTGTGTTTGTGACCGGAGTCACCTAGTGCAG”, the binding signal is 8710 fluorescence intensity (a.u.). For “TTTAAGTTTGTTTGGTTGTGGGTTATAGGCTCTATTTCAACGGAGTCACCTAGTGCAG”, the binding signal was 12000 fluorescence intensity (a.u.). The figure for “ATTTGCATGACATATATCATTACTACATTATTTTATATAGCGGAGTCACCTAGTGCAG” is 8930 fluorescence intensity (a.u.). As for “GTGTGTTATTTTCTTCCACTCTTTAGTTTTCACTTTTTGACGGAGTCACCTAGTGCAG”, the figure is 9240 fluorescence intensity (a.u.); as for “GTTGCCCTTTTGCTCCTGTTGTCTTCTCCGCTCCTGTCGTCGGAGTCACCTAGTGCAG”, 9800 fluorescence intensity (a.u.). Take “TGGCATTTTTTTTTTCTTGTGAAAAACCGACGAGAGGAAGCGGAGTCACCTAGTGCAG”: the binding signal is 8190 fluorescence intensity (a.u.). The figure for “GTTCATTTTATAGTCTAGCAAAATTTCCTCTCTTTTTTTTCGGAGTCACCTAGTGCAG” is 10700 fluorescence intensity (a.u.); for “GGGGTGGTGGTGGTGGCGGCGGCAGTGTTGTTGGTCGCCGCGGAGTCACCTAGTGCAG” it is 13500 fluorescence intensity (a.u.). In the case of “TGTCTCAACAACAAGCTCTGTGTGCTGCAGTGTCATTCCACGGAGTCACCTAGTGCAG”, the binding signal was 8160 fluorescence intensity (a.u.). The figure for “GATTTTTTCGGACTTGGTCTCGGTCTTTTTGTTTGGTTATCGGAGTCACCTAGTGCAG” is 10200 fluorescence intensity (a.u.). For “TTACTACTTCACCGTCTCTTTTTCTTCCTCAGCGCACAAACGGAGTCACCTAGTGCAG”, the binding signal was 9610 fluorescence intensity (a.u.). The figure for “TTTAGATTTATTTTTTGTGACATAGGGAGTACTTTTTTTTCGGAGTCACCTAGTGCAG” is 9200 fluorescence intensity (a.u.); for “GATGGACATTGTTTGCCATCACCGTCAACGACCGTTGACTCGGAGTCACCTAGTGCAG” it is 12900 fluorescence intensity (a.u.); for “GTCCCATCGTCTCTATTCGGGTCACCTTTGCACAACATGACGGAGTCACCTAGTGCAG” it is 10500 fluorescence intensity (a.u.). The figure for “ATATACTCCCTCCTTCCCTAAATGTTTGACGCCGTTGACTCGGAGTCACCTAGTGCAG” is 11400 fluorescence intensity (a.u.). The figure for “CTACTTATCATCCATTTAAACATGCTACTAGTCATTCTTCCGGAGTCACCTAGTGCAG” is 10200 fluorescence intensity (a.u.); for “TTTTTTAATAGATGACGCCGTTGACCTTTTCTCACATGTTCGGAGTCACCTAGTGCAG” it is 15100 fluorescence intensity (a.u.); for “GCCATGTGACTAGACCGAGCTAGCTCGCTCGATCGATCTCCGGAGTCACCTAGTGCAG” it is 8510 fluorescence intensity (a.u.). Consider “GATGAGTCCTCACCTGAGTTTCTTCCGTCCATGGCGGCCGCGGAGTCACCTAGTGCAG”, for which the binding signal was 10500 fluorescence intensity (a.u.). The figure for “GGCTTTTATGGGGCGGGCTTTCTTTGGTCAATGGTCACTACGGAGTCACCTAGTGCAG” is 32200 fluorescence intensity (a.u.). For “TGGATCTGGTGTGTTAGTTTGGATTTGTGTTTGTCCTTTTCGGAGTCACCTAGTGCAG”, the binding signal was 12600 fluorescence intensity (a.u.). The figure for “TAACAGTTGACACAGGGAGCGGAGGGGCAGCTTGGTCATTCGGAGTCACCTAGTGCAG” is 8420 fluorescence intensity (a.u.); for “ACCATCCAGCGCGTAACCGATTCCCTGTACATTCGGCCGCCGGAGTCACCTAGTGCAG” it is 9080 fluorescence intensity (a.u.). Consider “GGGCGACAAGCACGCGTATACCCATCTATCATCCCGCTCCCGGAGTCACCTAGTGCAG”, for which the binding signal was 8390 fluorescence intensity (a.u.). Take “GTTTCAAAATGTTTGACACCGTTGACTTTTTAGTACGTGTCGGAGTCACCTAGTGCAG”: the binding signal was 22500 fluorescence intensity (a.u.).

For the sequence “AATGTTTGACGCCGTTGACTTTTTTAAAAATGTTTGGCCGCGGAGTCACCTAGTGCAG”, the binding signal was 29800 fluorescence intensity (a.u.). As to “CGCTTTCCTCTGTTTCTCCGCCGCGCTCGTTCGTCGTCTCCGGAGTCACCTAGTGCAG”, the binding signal was 21400 fluorescence intensity (a.u.).

For the sequence “TATTTTCCGGATCGAATTGCCACGTAAGGGCCACATCAGTCGGAGTCACCTAGTGCAG”, the binding signal is 8510 fluorescence intensity (a.u.). The figure for “TGGCGGCTCGGTGGCGGAGCTCCGGTGTGGGGTGGTGTGGCGGAGTCACCTAGTGCAG” is 8140 fluorescence intensity (a.u.); for “GGTGGTGGTGGTGGTGCCGGAGCTGGGGAGAAGAGGAGGACGGAGTCACCTAGTGCAG” it is 9350 fluorescence intensity (a.u.); for “TCGCCTATCTCTCTATCTCTTTCGCCACCGCTTGCCTCTCCGGAGTCACCTAGTGCAG” it is 9030 fluorescence intensity (a.u.). As for “AATTTTTTTCCTCTCCTGTTTTGTGCCCTTGATATTATGTCGGAGTCACCTAGTGCAG”, the figure is 13400 fluorescence intensity (a.u.).
